The values below come from PubChem BioAssay.

SMILES strings stand for the structures. The source made the active and inactive calls.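 Rule for the calls, unless noted: active = inhibition at or above 50% at 10 µM; inactive = inhibition below 50%.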

A short description of assay [1]: inhibitors of TNFa-induced NFkB p65 translocation, primary screen, imaging, HUVEC, MLSMR starter and 10KST1 sets (AID 438;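 active = inhibition above 20% together with a positive visual image hit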;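 note: compound added about 3h40 before a 20 min TNFalpha stimulation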;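 for inhibition: signal is the nuclear over cytoplasmic p65 intensity ratio per well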). The conditions noted are these: HUVEC TNFa-induced p65 nuclear translocation; cell count: measured here: nuclei count (cytotoxicity indicator), at 2.08 µM; inhibition: at 2 µM, stronger effect = higher value, 0% TNFa-plus-vehicle, 100% no-TNFa wells.
Assay [2] is described as follows: inhibitors of mutant huntingtin aggregation, primary screen, imaging, exon1htt(103Q)mCFP cells, high-content imaging (AID 483;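 active = visual image review flags a hit and inhibition of aggregation exceeds 20%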;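 note: compound exposure lasted 3 days before fixation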;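 for nuclei count: percent of the per-plate median nuclei count of sample wells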). The conditions noted are these: exon1htt(103Q)mCFP cell line, aggregate imaging, at 2 µM; inhibition of aggregation: stronger effect = higher value; nuclei count: measured here: cell count, toxicity.
Assay [3] is described as follows: inhibitors of E-selectin induction by TNFa, primary screen, imaging, HUVEC, immunofluorescence, MLSMR starter and 10KST1 sets (AID 487;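 active = visually confirmed hit in the image check and inhibition above 20%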;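 for inhibition: signal is fraction of cell area covered by stained E-selectin grains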;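 for nuclei count: 100% = median nuclei count of all wells on the same plate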). The conditions noted are these: HUVEC TNFalpha-induced E-selectin immunofluorescence imaging, at 2 µM; inhibition: stronger effect = higher value; nuclei count: measured here: cell number, toxicity.
For assay [4], the target named is Voltage-gated potassium channel subunit beta-2 (Rattus norvegicus) (UniProt P62483). In words: KvBeta enzyme negative modulators, primary screen, biochemical, NADPH fluorescence (AID 622;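 active = fluorescence slope higher than the sample average by over 3 SD, cut at about -0.22 in these data, passing the limit was not always enough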;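 note: slope of raw intensity against log time taken from 70 to 1610 s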). The note with it: recombinant KvBeta, 4-cyanobenzaldehyde reduction, at 10 µM, stronger effect = higher value.
Sequence of Voltage-gated potassium channel subunit beta-2 (Rattus norvegicus) (P62483 whole entry, looked up): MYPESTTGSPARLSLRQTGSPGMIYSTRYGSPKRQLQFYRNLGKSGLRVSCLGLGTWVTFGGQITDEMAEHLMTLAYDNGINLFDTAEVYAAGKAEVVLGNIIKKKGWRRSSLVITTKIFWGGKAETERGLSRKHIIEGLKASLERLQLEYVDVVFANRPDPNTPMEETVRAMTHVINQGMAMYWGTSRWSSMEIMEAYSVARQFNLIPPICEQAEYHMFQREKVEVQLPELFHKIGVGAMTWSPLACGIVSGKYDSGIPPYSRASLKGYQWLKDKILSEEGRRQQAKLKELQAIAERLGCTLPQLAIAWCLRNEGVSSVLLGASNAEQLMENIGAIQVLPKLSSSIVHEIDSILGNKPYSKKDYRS
For assay [5] the target is unchanged. In words: KvBeta positive modulators, primary screen, biochemical, NADPH fluorescence (AID 623;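 active = NADPH fluorescence slope more negative than the mean of all samples by about 3 SD, 99.7% confidence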;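 note: fluorescence intensity change per second fitted from 20 to 320 s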). The note with it: Recombinant KvBeta, NADPH fluorescence decrease slope, 10 min; at 10 µM; stronger effect = lower value.
Assay [6] deals with Alpha-2C adrenergic receptor (Homo sapiens) (UniProt P18825). In words: modulators of alpha2C/GIRK thallium flux, primary screen, cell-based, HEK293 alpha2C/GIRK1/2 (AID 624;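 active = fluorescence slope after compound addition differing from the mean of all screened samples at 99.7% confidence, in either direction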;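 note: slope of fluorescence ratio to pre-addition baseline per second over 15 to 24 s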). The conditions noted are these: thallium flux BTC fluorescence, at 10 µM, actives lie on both sides.
Sequence of Alpha-2C adrenergic receptor (Homo sapiens) (P18825 whole entry, looked up): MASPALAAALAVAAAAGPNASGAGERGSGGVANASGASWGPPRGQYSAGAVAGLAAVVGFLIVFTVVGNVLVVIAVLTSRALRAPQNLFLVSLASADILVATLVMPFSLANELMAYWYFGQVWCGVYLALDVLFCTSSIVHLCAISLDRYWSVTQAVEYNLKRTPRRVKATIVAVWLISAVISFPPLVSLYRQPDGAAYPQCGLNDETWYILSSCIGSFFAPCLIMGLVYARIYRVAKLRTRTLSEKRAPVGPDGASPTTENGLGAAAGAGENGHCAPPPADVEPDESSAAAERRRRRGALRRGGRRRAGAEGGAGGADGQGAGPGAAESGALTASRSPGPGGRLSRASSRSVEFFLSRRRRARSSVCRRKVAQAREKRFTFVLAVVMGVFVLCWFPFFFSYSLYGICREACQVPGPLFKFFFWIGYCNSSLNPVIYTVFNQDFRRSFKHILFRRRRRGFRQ
Assay [7] can be described thus: inhibitors of Sendai virus-induced IRF3 signaling, primary screen, TLR/RLR signaling modifier project, cell-based, Sendai virus stimulus, luciferase, 10K MLSCN set (AID 602276).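 Note: firefly luciferase from ISG56 promoter only with Renilla not read in this screen; 0% = Sendai virus plus DMSO and 100% = medium plus DMSO without virus.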 The note with it: HEK293 RL24 IRF3 luciferase reporter, at 10 µM, stronger effect = higher value. On the technique in general: A reporter such as luciferase makes a cellular process visible.
Assay [8] can be described thus: inhibitors of poly I:C-induced TLR3 signaling, primary screen, cell-based, poly I:C stimulus, luciferase, 10K MLSCN set (AID 602277;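 active = inhibition of the reporter signal at or above 50%; inactive = inhibition below 50%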). The conditions noted are these: HEK293-TLR3 RL24 IRF3 luciferase reporter, at 10 µM, stronger effect = higher value.

As for `CCOC(=O)C1CCN(C(c2cc3cc(C)cc(C)c3[nH]c2=O)c2nnnn2C2CCCCC2)CC1` (centres undefined), in assay [1], the cell count was determined as 444. Moreover, the inhibition in assay [1] was -8.2% (inactive); in assay [3], -75.4% (inactive); in assay [7], 13.6% (inactive); in assay [8], 38.3% (inactive). Further, in assay [2], the inhibition of aggregation is -7.5% (inactive). For the same compound, the nuclei count in assay [2] was found to be 77.4%; in assay [3] it was 159%. Besides, the fluorescence slope in assay [4] is -0.625 (inactive). Besides, the NADPH fluorescence slope in assay [5] is -3.6e-06 (inactive). The slope in assay [6] is 0.00591 (inactive).
Take `COP(C)(=O)c1c(C)nn(-c2ccccc2)c1C` (centres undefined): the cell count in assay [1] worked out at 558. Besides, the inhibition in assay [1] is 6.8% (inactive); in assay [3] it was -11.2% (inactive); in assay [7], 8.87% (inactive); in assay [8], 37.6% (inactive). The inhibition of aggregation in assay [2] is -0.1% (inactive). The results for the nuclei count in assay [2] and in assay [3] were 95.4% and 112%, respectively. The fluorescence slope in assay [4] was -0.424 (inactive). Further, the NADPH fluorescence slope in assay [5] was -2.1e-06 (inactive). The slope in assay [6] is 0.00629 (inactive).
`CC1(C)Cc2cccc(OCC(=O)O)c2O1`: in assay [1], the cell count worked out at 635. Also, the inhibition in assay [1] was -2.7% (inactive); in assay [3], -111% (inactive); in assay [7], 11.4% (inactive); in assay [8] it was 17.1% (inactive). The inhibition of aggregation in assay [2] was -1% (inactive). The results for the nuclei count in assay [2] and in assay [3] were 100% and 108%, respectively. In assay [4], the fluorescence slope was -0.423 (inactive). In addition, the NADPH fluorescence slope in assay [5] is -2.7e-05 (inactive). Moreover, in assay [6], the slope was 0.00676 (inactive).
As for `CCOCCCNC(=O)CS(=O)(=O)Cc1nc(-c2cccc(OC)c2)oc1C`, in assay [1], the cell count turned out to be 558. Further, the inhibition in assay [1] was -43.9% (inactive); in assay [3], -6.1% (inactive); in assay [7], 12.4% (inactive); in assay [8], 33.7% (inactive). Also, in assay [2], the inhibition of aggregation is 16% (inactive). The nuclei count in assay [2] was determined as 65.2%; in assay [3], 97.9%. The fluorescence slope in assay [4] is -0.596 (inactive). Moreover, the NADPH fluorescence slope in assay [5] is 4.7e-07 (inactive). In assay [6], the slope was 0.00578 (inactive).
On to `CSc1nc(=NC(C)=O)ss1`, for which the cell count in assay [1] stood at 723. In addition, the inhibition was -18.1% (inactive) in assay [1], 22.2% (inactive) in assay [3], 4% (inactive) in assay [7] and 8.14% (inactive) in assay [8]. Besides, the inhibition of aggregation in assay [2] is -0.1% (inactive). Further, the nuclei count in assay [2] turned out to be 106%; in assay [3], 110%. For the same compound, the fluorescence slope in assay [4] was -0.528 (inactive). In addition, the NADPH fluorescence slope in assay [5] was -5.6e-05 (inactive). Further, the slope in assay [6] is 0.00608 (inactive).
As to `S=C(c1cccs1)N1CCCC1`, the cell count in assay [1] is 708. Also, the inhibition in assay [1] is -25.9% (inactive); in assay [3], 22.3% (inactive); in assay [7], -7.06% (inactive); in assay [8] it was 6.9% (inactive). Also, in assay [2], the inhibition of aggregation was -3.8% (inactive). Further, the nuclei count in assay [2] was found to be 105%; in assay [3] it was 100%. For the same compound, the fluorescence slope in assay [4] is -0.421 (inactive). Also, the NADPH fluorescence slope in assay [5] was -4e-05 (inactive). In assay [6], the slope was 0.00656 (inactive).
As for `CCN1CCN(Cc2nc3c(c(=O)n(C)c(=O)n3C)n2CC(=O)c2ccccc2)CC1`, the cell count in assay [1] was 465. Moreover, the inhibition in assay [1] was -1.8% (inactive); in assay [3], -9.3% (inactive); in assay [7], 6.82% (inactive); in assay [8] it was 38.5% (inactive). Besides, the inhibition of aggregation in assay [2] was -8.6% (inactive). The nuclei count came out at 89.6% in assay [2] and 106% in assay [3]. Also, the fluorescence slope in assay [4] was -0.556 (inactive). Also, the NADPH fluorescence slope in assay [5] is -3e-05 (inactive). Besides, the slope in assay [6] is 0.00683 (inactive).
For the compound `COc1ccc(N2Cc3ccccc3C2)cc1Cl`, in assay [1], the cell count was found to be 579. Moreover, the inhibition is -12.3% (inactive) in assay [1], -2% (inactive) in assay [3], -31.1% (inactive) in assay [7] and -55.5% (inactive) in assay [8]. Further, the inhibition of aggregation in assay [2] is -13.8% (inactive). Besides, the values for the nuclei count in assay [2] and in assay [3] were 84% and 98.5%, respectively. Besides, the fluorescence slope in assay [4] was -0.527 (inactive). Further, the NADPH fluorescence slope in assay [5] was -2.4e-05 (inactive). In addition, the slope in assay [6] is 0.00436 (inactive).
Take `COc1ccc2c(c1)OC(O)(C(F)F)CC2=O` (centres undefined): the cell count in assay [1] came out at 406. The inhibition is 1.5% (inactive) in assay [1], -205% (inactive) in assay [3], 6.89% (inactive) in assay [7] and 28.4% (inactive) in assay [8]. The inhibition of aggregation in assay [2] is 5.7% (inactive). Also, the nuclei count amounted to 91.2% in assay [2] and 96.2% in assay [3]. For the same compound, the fluorescence slope in assay [4] was -0.398 (inactive). The NADPH fluorescence slope in assay [5] is 2.1e-05 (inactive). For the same compound, in assay [6], the slope was 0.00381 (inactive).
Take `N#CCc1c(C#N)c(N)nc(N2CCN(S(=O)(=O)c3ccccc3)CC2)c1C#N`: the cell count in assay [1] amounted to 349. Besides, the inhibition was 1.3% (inactive) in assay [1], 14.3% (inactive) in assay [3], 11% (inactive) in assay [7] and 34.3% (inactive) in assay [8]. The inhibition of aggregation in assay [2] is -7.2% (inactive). The nuclei count in assay [2] stood at 96.4%; in assay [3] it was 108%. The fluorescence slope in assay [4] was -0.427 (inactive). In assay [5], the NADPH fluorescence slope was -4.2e-05 (inactive). The slope in assay [6] was 0.00665 (inactive).
Take `CC(C)CN(C(=O)COC(=O)Cc1n[nH]c(=O)c2ccccc12)C1CCS(=O)(=O)C1` (centres undefined): in assay [1], the cell count was found to be 399. In addition, the inhibition was 1.7% (inactive) in assay [1], -65.6% (inactive) in assay [3], 12% (inactive) in assay [7] and 34.3% (inactive) in assay [8]. Moreover, in assay [2], the inhibition of aggregation was 14.7% (inactive). The nuclei count worked out at 96.8% in assay [2] and 108% in assay [3]. In addition, the fluorescence slope in assay [4] was -0.586 (inactive). The NADPH fluorescence slope in assay [5] was -1.4e-05 (inactive). The slope in assay [6] is 0.00565 (inactive).
For `O=C(CCn1c(=S)[nH]c2cc3c(cc2c1=O)OCO3)N1CCN(C2CCCCC2)CC1`, in assay [1], the cell count turned out to be 473. Also, the inhibition in assay [1] was 4.3% (inactive); in assay [3], 28.2% (inactive); in assay [7], 3.29% (inactive); in assay [8], 33.1% (inactive). Besides, in assay [2], the inhibition of aggregation is 4.1% (inactive). For the same compound, the results for the nuclei count in assay [2] and in assay [3] were 129% and 85.3%, respectively. Moreover, the fluorescence slope in assay [4] is -0.476 (inactive). In addition, the NADPH fluorescence slope in assay [5] was -9.8e-07 (inactive). Also, the slope in assay [6] was 0.00668 (inactive).
`CCCCOc1ccc(N(CC(=O)NC2CCCC2)C(=O)CCC(=O)Nc2ccccn2)cc1`: the cell count in assay [1] came to 582. Moreover, the inhibition was -1.5% (inactive) in assay [1], -7.6% (inactive) in assay [3], 15.8% (inactive) in assay [7] and 28.8% (inactive) in assay [8]. For the same compound, the inhibition of aggregation in assay [2] was -1.9% (inactive). For the same compound, the nuclei count is 94% in assay [2] and 101% in assay [3]. Also, the fluorescence slope in assay [4] was -0.416 (inactive). Moreover, the NADPH fluorescence slope in assay [5] was 1.8e-06 (inactive). In addition, the slope in assay [6] is 0.00642 (inactive).
Take `CCN(CC)CCOc1cccc(C(C)C)c1`: the cell count in assay [1] was determined as 657. Moreover, the inhibition in assay [1] is -5.3% (inactive); in assay [3] it was 1.1% (inactive); in assay [7], 6.62% (inactive); in assay [8] it was 13.5% (inactive). The inhibition of aggregation in assay [2] was -2.7% (inactive). The values for the nuclei count in assay [2] and in assay [3] were 104% and 76.3%, respectively. Further, in assay [4], the fluorescence slope is -0.393 (inactive). In addition, the NADPH fluorescence slope in assay [5] is -7.6e-05 (inactive). Moreover, the slope in assay [6] was 0.00629 (inactive).

What is called inhibition is the drop in the measured response relative to a control, in per cent.
